Compound activity deposited in PubChem BioAssay by Broad Institute.
PD-1 reverse act: reversal of PD-1 mediated T-cell inhibition. primary human CD4 T cells, PD-L1 beads, CellTiter-Glo 96 h. activation, % (test concentration not listed). 29,000 tested, under 10 active; call rule not given here;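 note: 0% = median vehicle wells and 100% = positive control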
STK33 inh: blocks human STK33 kinase activity; inhibition, % at 12.5 µM; ADP-Glo luminescence, MBP substrate; hit rate 0.44% among 27,000; AID 2322; in the data active = inhibition above about 20%
Target sequence (Q9BYT3 whole entry, looked up): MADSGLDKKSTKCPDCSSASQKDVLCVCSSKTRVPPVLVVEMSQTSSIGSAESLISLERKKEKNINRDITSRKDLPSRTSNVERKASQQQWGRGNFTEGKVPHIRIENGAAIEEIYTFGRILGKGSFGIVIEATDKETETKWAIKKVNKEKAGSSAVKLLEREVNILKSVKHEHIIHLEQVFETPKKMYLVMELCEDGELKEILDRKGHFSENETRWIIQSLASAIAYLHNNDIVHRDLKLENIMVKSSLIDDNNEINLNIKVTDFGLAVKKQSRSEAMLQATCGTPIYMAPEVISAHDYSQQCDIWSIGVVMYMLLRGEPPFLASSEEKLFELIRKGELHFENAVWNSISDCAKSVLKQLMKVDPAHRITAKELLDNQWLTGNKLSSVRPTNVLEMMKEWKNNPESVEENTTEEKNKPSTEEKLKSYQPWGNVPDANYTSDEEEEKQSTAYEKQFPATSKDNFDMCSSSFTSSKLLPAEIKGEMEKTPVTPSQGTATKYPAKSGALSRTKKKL
* = called active by the depositor; · = no result given. Many of the other results were omitted from the sample, so hits are more common in it than they were.

SMILES	PD-1 reverse act	STK33 inh
O=C1O[C@H](c2ccccc2)[C@H](c2ccccc2)N2[C@H]1[C@@H](C(=O)N1CCCCCCC1)[C@]1(C(=O)Nc3ccc(C#CC4(O)CCCCCC4)cc31)[C@H]2c1ccc(OCCO)cc1	·	18
OCCCNc1ncnc2scc(-c3ccccc3)c12	-1	2
COc1cc(-c2cc(=O)c3c(O)c(OC)c(OC)c(O)c3o2)ccc1O	·	65*
COc1ccc(C2CC(=O)Oc3cc(O)cc(O)c32)cc1 (stereo unspecified)	0	0
CC(C)n1cnc2c(NCc3ccccc3)nc(NCCO)nc21	3	35*
CC(=O)c1ccc(NC(=O)CSc2nnc3n(C)c(=O)c4c5c(sc4n23)CCCC5)cc1	-3	6
COc1ccc(-c2oc3c(OC)c(OC)c(OC)c(O)c3c(=O)c2OC)cc1OC	-4	7
O=C(Oc1ccc2ccccc2c1)C1c2ccccc2Oc2ccccc21	1	·
NC(=O)[C@@H]1[C@H]2C(=O)O[C@H](c3ccccc3)[C@H](c3ccccc3)N2[C@H](c2ccc(OCCO)cc2)[C@@]12C(=O)Nc1ccc(C#CC3(O)CCCCCC3)cc12	·	22*
COc1cccc(C(=O)Nc2cccc(OC(C)C(=O)c3cccc(Cl)c3)c2)c1 (stereo unspecified)	1	0
Cc1nc(S(=O)(=O)N[C@H]2CCN(Cc3cccc(OCCO)c3)C2)cn1C	·	-2
CC(=O)N[C@@H](Cc1c[nH]c2ccccc12)C(N)=O	·	-1
Cc1cc(O)c(C)c2c1Oc1c(C)c(O)cc(C)c1C(=O)O2	1	23*
CC(=O)Nc1ccc(Br)cc1	2	·
COc1cc2oc(-c3ccccc3)cc(=O)c2c(O)c1OC	0	9
OCCCNc1ncnc2oc(-c3ccccc3)c(-c3ccccc3)c12	·	32*
CC(=O)C(C#N)C(=O)Nc1cc(Br)ccc1Br (stereo unspecified)	·	22*
COc1c(OC)c(O)c2c(=O)cc(-c3ccc(O)cc3)oc2c1OC	-2	29*
C[C@@H]1CN([C@H](C)CO)C(=O)c2cc(NS(=O)(=O)c3ccc(Cl)cc3)ccc2O[C@H]1CN(C)Cc1ccncc1	0	·
Cc1ccc(CCC(=O)Nc2cc(Cl)cc(Cl)c2)o1	-7	1
Cc1c(O)cc(O)c2c1OC(c1ccccc1)CC2=O (stereo unspecified)	-1	5
O=C1N(c2cccc(Cl)c2)C(=Nc2cccc(Cl)c2)SC12CC2	-2	·
O=C1C(c2c(O)[nH]c3ccccc23)=Nc2ccccc21	0	25*
N#CC(C#N)=C(N)/C(C#N)=C/c1cc(O)c(O)c(O)c1	-1	20*
COC(=O)C(Cc1c[nH]c2ccccc12)NC(=O)C(NC(=O)C(C)NC(=O)/C=C/C(=O)O)C(C)c1c[nH]c2ccccc12 (stereo unspecified)	-1	154*
SMILES	PD-1 reverse act	STK33 inh
COc1cc2c(cc1OC)CN(C(=O)[C@H]1[C@@H]3C(=O)O[C@@H](c4ccccc4)[C@@H](c4ccccc4)N3[C@@H](c3ccc(OCCO)cc3)[C@]13C(=O)Nc1ccc(C#CC4=CCCCC4)cc13)CC2	·	22*
CC(C)(C)c1cc(/C=C(\C#N)C(N)=S)cc(C(C)(C)C)c1O	·	12
O=C1c2ccccc2-[n+]2ccc3c([nH]c4ccccc43)c21	-57	5
O=C1Oc2cc(O)cc(O)c2[C@@H](c2ccc(O)cc2)[C@H]1[C@H]1C(=O)Oc2cc(O)cc(O)c2[C@H]1c1ccc(O)cc1	-2	28*
COc1ccc(N(CC(=O)Nc2ccccc2F)S(C)(=O)=O)cc1Cl	2	-1
CN(C)CCNc1oc(COc2ccc(Br)cc2)nc1C#N	-2	-5
COc1c(C=O)c(O)cc2c1C(=O)c1ccccc1C2=O	-2	85*
Cc1cc(O)c2c(c1)C(=O)c1cccc(O)c1C2=O	·	5
COc1ccc(Oc2c(C(F)(F)F)oc3cc(OCC(=O)Nc4ccccc4F)ccc3c2=O)cc1	-7	6
Cc1sc2nc(SCC(=O)Nc3c(F)cc(F)cc3Br)n(C)c(=O)c2c1C	1	0
COc1cc2c(cc1OC)CN(C(=O)[C@@H]1[C@H]3C(=O)O[C@H](c4ccccc4)[C@H](c4ccccc4)N3[C@H](c3ccc(OCCO)cc3)[C@@]13C(=O)Nc1ccc(C#CC4=CCCCC4)cc13)CC2	·	18
Cc1cc(CNC(=S)Nc2ccc(S(N)(=O)=O)cc2)nn1C	1	2
COc1ccc(C)cc1NC(=O)C(C)NS(=O)(=O)c1ccc(C)cc1 (stereo unspecified)	·	-1
Cc1ccc2c(C)c(C(=O)Nc3ccc(S(=O)(=O)Nc4ncccn4)cc3)oc2c1	·	2
Cc1ccc(S(=O)(=O)NCC(=O)Nc2ccc(I)cc2)cc1	-1	0
CC(C)n1cnc2c(NCc3ccccc3)nc(NCCCO)nc21	2	·
O=C1O[C@@H](c2ccccc2)[C@@H](c2ccccc2)N2[C@@H](c3ccc(OCCO)cc3)[C@]3(C(=O)Nc4ccc(C#CC5=CCCCC5)cc43)[C@@H](C(=O)N3CCCCCCC3)[C@H]12	·	21*
NC(=O)[C@@H]1[C@H]2C(=O)O[C@H](c3ccccc3)[C@H](c3ccccc3)N2[C@H](c2ccc(OCCO)cc2)[C@@]12C(=O)Nc1ccc(C#CC3=CCCCC3)cc12	·	9
CC(=O)O[C@@](C)(C(=O)/C=C/C(C)(C)O)[C@H]1[C@H](O)C[C@@]2(C)[C@@H]3CC=C4[C@@H](C=C(O[C@@H]5O[C@H](CO)[C@@H](O)[C@H](O)[C@H]5O[C@@H]5O[C@@H](C)[C@H](O)[C@@H](O)[C@H]5O)C(=O)C4(C)C)[C@]3(C)C(=O)C[C@]12C	·	-3
